A selection: hits, their analogues and other compounds. The true share with any hit is near 8.7%.
Pf growth 48h: inhibits P. falciparum growth in the first generation, 48 h | Potency, µM (top dose mostly 28.7 µM), actives largely listed as inhibitors | P. falciparum luciferase growth in erythrocytes, 48 h | 5.9% of 310,000 active | AID 504832
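Luciferase-expressing P. falciparum in infected erythrocytes (2% hematocrit, 0.1% parasitemia final) in RPMI 1640/0.5% Albumax were exposed to compound for 48 hours at 37 C, 5% CO2; growth read as luminescence.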
AMA1-RON2 inh: inhibitors of Plasmodium falciparum AMA1-RON2 interaction; AlphaScreen AMA1-biotinylated RON2 peptide binding; Potency, µM (highest dose often 58.2 µM), usual class: inhibitors; 0.2% of 360,000 active; further: nearly all actives have a fitted effect of over 45% in size
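AMA1 (3D7) with his tag at 25 nM final met compounds first, then biotinylated RON2 peptide at 25 nM; detection used donor plus acceptor beads, 10 µg/mL apiece, read by AlphaScreen after 30 min at room temperature.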
Vaccinia mCherry: vaccinia inhibition (mCherry reporter); Vaccinia virus mCherry reporter infection, fluorescence; Potency, µM (highest dose often 36.5 µM), hits mostly inhibitors; 0.63% of 310,000 active; calls by dose curve; tested in A549 cells; further: nearly all actives have a fitted effect of over 35% in size
VACV Venus inh: vaccinia inhibition (Venus reporter) | Vaccinia virus Venus reporter expression, fluorescence | AID 720580 | Potency, µM (highest dose often 36.5 µM), usual class: inhibitors | 0.46% of 330,000 active; calls by dose curve; tested in A549 cells; further: nearly all actives have a fitted effect of over 30% in size
Pf growth 96h: inhibits malaria parasite growth, 96 h | 6.9% of 320,000 active | Potency, µM (series often up to 28.7 µM), most hits filed as inhibitors | P. falciparum luciferase reporter growth, 96 h | AID 504834
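Cell-based qHTS: luciferase-tagged P. falciparum in erythrocytes (2% hematocrit, 0.05% parasitemia final) incubated with compounds for 96 hours, 37 C, 5% CO2; luciferase detection reagent then added and luminescence measured.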
A number is an active result; – = inactive; ? = inconclusive; · = not tested or not shown; [ ] = another dose, or the depositor's remark. Unless noted, the call rests on the fitted dose curve; in most records, active means well fitted curve in the direction sought with a large enough effect; inconclusive means small, poorly fitted or top-dose-only effect, or another doubt; inactive means no such curve, though single readings can be large; an effect the other way counts as inactive or inconclusive.

SMILES	Pf growth 48h	AMA1-RON2 inh	Vaccinia mCherry	VACV Venus inh	Pf growth 96h
CCOc1ccc(C(=O)Nc2ccc(-c3nc4ccccc4[nH]3)cc2)cc1[N+](=O)[O-]	1.9µM	–	–	–	–
Nc1cccc2cccnc12	·	·	?	–	·
O=C(c1cccs1)N1CCN=C1SCc1cccc(F)c1	–	–	·	·	–
c1coc(CNc2c3c(nc4ncnn24)CCCC3)c1	–	–	–	–	–
CCOc1ccc(/C=N/Nc2cc(N3CCOCC3)nc(C)n2)c(O)c1	–	–	·	·	6.57µM
CCC(=O)N1CCc2cc(Br)cc(S(=O)(=O)CCC(=O)N(C)c3cccc(C)c3)c21	11.7µM	·	–	–	5.22µM
Cc1ccccc1-c1cc2nc(NCc3ccc(N(C)C)cc3)n(C)c(=O)c2s1	·	18µM	?	–	·
Cc1cccc(C)c1N1C(=O)CC(N2CCN(S(=O)(=O)c3ccccc3F)CC2)C1=O (stereo unspecified)	·	–	·	·	·
C[C@@H]1CN=C2N(CCNC(=O)CCC3CCCCC3)[C@H](Cc3ccc(O)cc3)CN21	–	–	–	–	13.1µM
Cc1cccc(NC(=O)CCCn2nc(C)c3c(C)n(-c4ccccc4)nc3c2=O)c1C	·	·	–	–	·
O=C(CSc1nc2ccccc2c(=O)n1-c1ccc(F)cc1)Nc1ccc2c(c1)CCC2	9.3µM	–	–	–	9.3µM
COc1ccc(Cn2nnnc2C(C(C)C)N2CCN(c3ccccc3OC)CC2)cc1 (stereo unspecified)	4.65µM	–	·	?	–
COc1cc(/C=N/n2c(=S)[nH]nc(C)c2=O)cc([N+](=O)[O-])c1O	–	–	–	–	15µM
CCOc1ccccc1NS(=O)(=O)c1ccc(N2CCCCS2(=O)=O)cc1	·	·	–	–	·
O=C(Nc1ccc(Cl)c(C(F)(F)F)c1)C1CCCN(S(=O)(=O)c2cnc[nH]2)C1 (stereo unspecified)	?	–	·	·	10µM
COc1ccccc1CNC(=O)CSc1ccsc1[N+](=O)[O-]	–	–	·	·	–
Cc1cc(C)cc(N2C(=O)N(Cc3cccc(F)c3)c3ccccc3S2(=O)=O)c1	·	·	–	–	·
CN(C)c1ccc(/C=C/c2ccnc3c(O)cccc23)cc1	·	·	10µM	?	·
CC(C)(C)OC(=O)CNC(=O)c1[nH]cnc1C(=O)Nc1ccc(CNC(=O)OC(C)(C)C)cc1	13.1µM	–	?	?	13.1µM
CCN(CC)S(=O)(=O)c1cccc(-c2nnc(SCc3nc4ccccc4s3)o2)c1	·	–	·	28µM	?
COc1ccc(-c2nc3ccccc3c(C(=O)Nc3ccc(S(=O)(=O)Nc4cc(C)on4)cc3)c2C)cc1	10µM	–	·	–	?
NS(=O)(=O)c1ccc(Oc2ccc(S(N)(=O)=O)cc2)cc1	–	–	–	–	–
COc1ccccc1N(C(=O)c1snc(C(N)=O)c1N)C(C(=O)NC1CCCCC1)c1cccc(OC)c1OC (stereo unspecified)	8.3µM	–	–	–	–
O=Nc1c(O)c2ccccc2c2ccccc12	·	–	?	10µM	·
Cc1ccc2c(c1)cc1c(=O)n(Cc3cccc(Cl)c3)nc(C)n12	·	·	–	–	·
SMILES	Pf growth 48h	AMA1-RON2 inh	Vaccinia mCherry	VACV Venus inh	Pf growth 96h
Cc1cc(C)c(/C([O-])=C(/C(=S)Nc2ccc(SC(F)F)cc2)[n+]2ccccc2)cc1C	12µM	–	–	–	?
CCCN(CCC)C(=O)Cn1c(=O)n(Cc2ccc(C(=O)NCCc3ccc(OC)c(OC)c3)cc2)c(=O)c2ccccc21	·	·	–	–	·
CCC(=O)N1CCc2cc(Br)cc(S(=O)(=O)CCC(=O)NCc3ccco3)c21	8.28µM	–	–	–	·
CCN(CC)S(=O)(=O)c1ccc(C)c(NC(=O)CNc2cccc(S(=O)(=O)N3CCCC3)c2)c1	11.7µM	–	–	–	–
COc1cc(C(=O)NCCC(C)C)ccc1OCc1ccc(Cl)cc1Cl	10µM	–	–	?	4.7µM
COc1ccc(NC(=O)c2cc(-c3ccccc3F)no2)cc1	·	·	–	–	·
Cc1ccc(-n2c(=O)c3sc4ccccc4c3n(C)c2=O)cc1F	·	·	–	–	·
Cc1ccc(CNC(=O)Cc2c(C(=O)O)c(C)cn2C)cc1	·	·	–	–	·
Cc1ccccc1NC(=O)c1c(C)oc2ccc(O)c(CN3CCN(C)CC3)c12	·	·	–	–	·
COc1ccc(OC)c([C@@H]2Nc3ccc(C(=O)O)cc3[C@@H]3C=CC[C@@H]32)c1	·	·	–	–	·
CNC(=O)C1CCC(Cn2c(=O)c3sccc3n(CC(=O)Nc3cc(F)ccc3F)c2=O)CC1 (stereo unspecified)	·	·	–	–	·
CCOC(=O)N/N=C(\C)c1ccc(Br)cc1	·	–	–	–	12µM
O=Cc1ccc(N2CCOCC2)cc1	·	·	–	–	·
CCOC(=O)CCc1ccc(NC(=O)/C=C/c2ccc([N+](=O)[O-])o2)cc1	·	–	?	13µM	·
COc1cc([N+](=O)[O-])ccc1NC(=O)Cc1ccccc1	–	–	–	–	–
CCOC(=O)c1cn(CC)c2cc(N3CCSCC3)c(F)cc2c1=O	0.93µM	–	–	–	–
CC(C)(C)c1ccc(C(=O)NCc2cccnc2)cc1	–	–	·	·	–
O=S(=O)(c1cccc2cccnc12)N1CCN(c2ccc(F)cc2)CC1	–	–	·	·	15µM
COc1cccc(C2c3[nH]c4ccccc4c3C[C@H]3C(=O)N(C4CC4)CC(=O)N23)c1 (stereo partly specified)	3.3µM	–	·	·	1.9µM
CCc1n[nH]c(=S)n1/N=C/c1ccc(N(C)c2ccccc2)cc1	10µM	–	–	–	?
CC(C)(C)CN1CCN(CCCc2ccccc2)C(CCO)C1 (stereo unspecified)	?	–	–	–	?
Cc1ccc(NC(=O)[C@@H]2CCCN2S(=O)(=O)c2ccccc2F)cc1	–	–	–	–	–
O=C(CCN1N=C(c2ccccc2)CCC1=O)NCC1CCCO1 (stereo unspecified)	–	–	·	·	3.7µM
CCN(c1ccccc1)S(=O)(=O)c1ccc(OC)c(NC(=O)C2CC(=O)N(Cc3ccccc3)C2)c1 (stereo unspecified)	6.6µM	–	·	·	13µM
CCOc1nc(-c2ccncc2)nc2ccccc12	?	–	·	·	?
SMILES	Pf growth 48h	AMA1-RON2 inh	Vaccinia mCherry	VACV Venus inh	Pf growth 96h
COc1ccc(/C=C/c2nc(C#N)c(N3CCN(c4ccccc4)CC3)o2)cc1OC	·	·	–	–	·
COc1ccc(C2C(C#N)=C(SCC(=O)Nc3ccc(C)cc3)NC3=C2C(=O)CC(C)(C)C3)cc1 (stereo unspecified)	13µM	–	–	–	?
CCOC(=O)c1ccc(NC(=O)c2c(NCc3cc(OC)ccc3OC)sc3c2CCC3)cc1	·	·	–	–	·
Cc1cc(N/N=C/c2cccc(Cl)c2)nc(-n2nc(C)cc2C)n1	1.2µM	–	?	?	?
COc1cc(/C=N/NC(=O)COc2ccc(Cl)cc2)ccc1OS(=O)(=O)c1ccc(C)cc1	?	–	·	·	·
COc1ccc(Cl)cc1S(=O)(=O)N1CCCC(C(=O)NCc2ccccc2)C1 (stereo unspecified)	–	–	–	–	–
CCOc1ccc(S(=O)(=O)Nc2cccc(-c3ccc(OCC)nn3)c2)cc1	·	·	–	–	·
COc1ccc(-n2c(CNC(=O)c3cccc(OC)c3OC)nnc2SC)cc1	·	·	–	–	·
